NS1 inh = inhibitors of influenza NS1 protein function | Potency, µM (series often up to 46.1 µM), for inactives: top-dose activity, positive = more growth | hit rate 0.4% among 270,000; calls by dose curve; note: potency is the fitted concentration of half-maximal effect; actives are rising curves; nearly all actives have a fitted effect of over 50% in size
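Recovery from NS1-induced slow growth read by OD600 in budding yeast switched to galactose assay medium (pH 6.0, -URA) at 1:100 dilution. Compound 23 nl per well; the matching strain lacking NS1 serves as control.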
Shiga toxin inh = blocks Shiga toxin action in Vero cells. Vero cells, Shiga toxin protein synthesis inhibition reporter. inhibition, % at 38.7 µM. hit rate 9.2% among 290,000; in the data active = inhibition mostly above about 28%, no sharp cut-off; inactive = mostly below about 43%; note: 0% is about no effect
Pf growth 48h = P. falciparum growth inhibition at 48 hours (one generation) | P. falciparum luciferase growth in erythrocytes, 48 h | Potency, µM (series often up to 28.7 µM), without a hit: top-dose activity change, negative = inhibition, most hits filed as inhibitors | hit rate 5.9% among 310,000 | AID 504832; note: potency is the fitted concentration of half-maximal effect; % is set by controls: 0 for no effect and ±100 for the full control effect
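Luciferase-expressing parasites in RBCs, 2% Hct / 0.1% parasitemia final; RPMI 1640 + 0.5% Albumax; 37 C, 5% CO2, one generation; luminescence read-out, lower signal = inhibition.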
Pf growth 96h = P. falciparum growth inhibition at 96 hours. hit rate 6.9% among 320,000. Potency, µM (highest dose often 28.7 µM), without a hit: at the top dose activity change, negative = inhibition, actives largely listed as inhibitors. P. falciparum luciferase reporter growth, 96 h; note: potency is the fitted concentration of half-maximal effect; % is set by controls: 0 for no effect and ±100 for the full control effect
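Luminescence readout: decreased luciferase signal marks inhibited growth of reporter-expressing P. falciparum in infected red cells (2% hematocrit, 0.05% parasitemia final), exposed to compound two generations (96 h, 37 C, 5% CO2).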
CHX counter = counter-screen hit for Shiga toxin inhibitors, cycloheximide | hit rate 12% among 300,000 | max response, % | cell reporter, cycloheximide protein synthesis inhibition counterscreen; in the data active = max response mostly above about 13%, no sharp cut-off; inactive = mostly below about 14%; note: read at 38.3 µM for the half of the compounds with a filed dose; 0% is about no effect
Starred values were filed as active, the others as inactive; ? = inconclusive; . = no result given; [ ] = dose if it differs, or a comment. Hits are enriched below; roughly 21% of the tested compounds scored in any of these assays. Unless noted, calls come from the whole dose curve; as a rule, active = well fitted inhibition curve with a large enough effect; inconclusive = small, poorly fitted or top-dose-only effect, or another doubt; inactive = no such curve, though single readings can be large or run the other way.

SMILES	NS1 inh	Shiga toxin inh	Pf growth 48h	Pf growth 96h	CHX counter
Cc1ccn2cc(C(=O)Nc3nnc(C)s3)nc2c1	-4%	35	63%	4.1µM*	2
CCc1ccc(OCC(=O)Nc2ccc(-c3nc4ccccc4o3)c(O)c2)cc1	10%	40	51%	?	9
CCC(C)NC(=O)c1ccc2c(Cl)c3c(nc2c1)CCC3 (stereo unspecified)	-9%	53*	66%	6%	28*
CCOC(=O)c1[nH]c(C)c(C(=O)Nc2ccc(F)cc2)c1C	4%	7	.	-28%	-1
COc1cc(NC(=O)CCC2CCCC2)cc(-n2cnnn2)c1	-6%	32	-23%	?	7
Cc1cccc(CN(C(=S)Nc2c(C)cccc2C)c2cccnc2)c1	.	14	-4%	-8%	4
C=CCOC(=O)C1=C[C@@H](c2ccc(Br)cc2)[C@H](CCCO)[C@@H](OCC)O1	-5%	-16	?	9.3µM*	-2
Cc1ccccc1CS(=O)(=O)Cc1ccc(C(=O)NCCCN2CC(C)CC(C)C2)o1 (stereo unspecified)	.	-3	-2%	0%	-7
CC(C)n1c(SCC(=O)Nc2nc3c(s2)CCCC3)nc2c1c(=O)n(C)c(=O)n2C	-7%	-9	?	-11%	2
Cc1ccc(CCc2nnc(SCC(=O)Nc3ccccc3Cl)n2-c2ccccc2)o1	-19%	-14	-9%	-24%	-3
CCC1=C2CC[C@H]3C(=O)NC(=O)[C@H]3[C@H]2[C@@]2(Cc3ccccc3)C(=NCC(=O)OC)OC(=O)N2C1=O	2%	-8	35%	0%	-5
CCn1c2ccccc2c2cc(NC(=O)C(C)OC(=O)c3ccc(NC(=O)CC#N)cc3)ccc21 (stereo unspecified)	.	.	12µM*	?	.
CC(NC(=O)c1ccc(Br)o1)C1CC2CCC1C2 (stereo unspecified)	-20%	-2	-8%	1µM*	-1
CCn1cc(/C=N/NC(=O)c2ccc3c(c2)OCO3)c(C)n1	-1%	48	12%	.	16*
O=C(Nc1scc(-c2ccccc2)c1C(=O)O)c1ccco1	-41%	63*	-15%	31%	31*
COc1cc(C(Nc2ccccn2)c2c(NC(=O)c3ccco3)sc(C)c2C)cc(OC)c1OC (stereo unspecified)	-15%	76*	5.2µM*	8.3µM*	29*
CN(C)C(=O)CCc1nc(-c2ccc(C(C)(C)C)cc2)no1	-21%	123*	172%	22%	44*
CC(C)(C)C(=O)OC/C(N)=N/OC(=O)c1ccccc1	-5%	31	?	?	40*
C=CCN(CC=C)c1nc2ccccc2nc1C(C#N)C(=O)OCCOC (stereo unspecified)	-56%	-7	10µM*	6.6µM*	2
CCN(CC)c1ccc(NC(=O)c2ccco2)c(C)c1	11%	28	?	18%	15*
Cc1occc1-c1nnc(SCCCC(=O)c2ccc(F)cc2)n1C	-7%	23	?	?	-2
CCN1CCN(c2cc(C)c3cc(NC(=O)c4ccc5c(c4)OCO5)ccc3n2)CC1	-9%	-8	3.3µM*	-5%	-2
COc1cc(SC)ccc1C(=O)OCC(=O)NCC(C)C	.	32	20%	38%	25*
CCN1CCCc2cc(CN(CCN3CCOCC3)C(=S)Nc3cccc(Cl)c3)ccc21	.	22	?	-2%	15
CC(Nc1ccc(Br)cc1)C(=O)Nc1cccc(S(=O)(=O)N2CCOCC2)c1 (stereo unspecified)	.	.	?	69%	.
SMILES	NS1 inh	Shiga toxin inh	Pf growth 48h	Pf growth 96h	CHX counter
Cc1ccc(C(=O)Nc2cccc(S(=O)(=O)N3CCCCC3)c2)cc1[N+](=O)[O-]	.	.	4.7µM*	8.3µM*	.
COc1ccc(CN2C(=O)c3cccnc3C2Nc2ccc(OC)c(Cl)c2)cc1 (stereo unspecified)	-1%	-20	19%	.	-4
CC1CCN(C(=O)C(C)c2ccc([N+](=O)[O-])cc2)CC1 (stereo unspecified)	.	12	-17%	-2%[5.75 µM]	-2
O=C(O)C1Nc2c(O)cccc2C2C=CCC12 (stereo unspecified)	8%	-14	10%	15µM*	-3
CCCNC(=O)CN(CCc1ccccc1)S(C)(=O)=O	15%	-6	13%	.	-3
Cc1cccc(C(C)C)c1NC(=O)CN1C(=O)NC(Cc2ccccc2)C1=O (stereo unspecified)	.	.	12%	7%	.
O=C(NC1CC1)C1CCN(c2nc3ccccc3s2)CC1	-3%	63*	-25%	-2%	23*
O=C(O)[C@H](C1NCCS1)N1C(=O)c2ccccc2C1=O (stereo partly specified)	-4%	.	.	.	.
O=C1c2ccccc2C(=O)N1CC(O)Cn1nnc2ccccc21 (stereo unspecified)	3%	-4	-3%	9.3µM*	-1

Screening data from PubChem BioAssay.
